# In all, about 5,500 compounds went through this assay and about 2,000 (36%) were called active. About 18% were inconclusive and are not listed. The list shows a part of the results. A number with no mark means an inactive call. Cut-off read from the data, not from the text of the source: active = normalized growth mostly below about 0.91 (no sharp cut-off); inconclusive = no clear call, values can overlap the other calls; inactive = mostly above about 0.92.
# Experiment: chemical genetic growth profiling, strain panel (AID 1159580);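 note: tested at 20 µM; growth read once vehicle control cultures reached saturation at 30 °C; 1 = growth at the plate median or of vehicle wells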
# Details: S. cerevisiae deletion strains, growth OD
smiles,measurement,setting,value
COc1cc(O)c2c(=O)c(-c3ccc(O)cc3)coc2c1,normalized growth,"locus YBR021W, strain FUR4, stronger effect = lower value",0.832 (active)
same,normalized growth,"locus YBR229C, strain ROT2, stronger effect = lower value",0.973
same,normalized growth,"locus YCL029C, strain bik1, stronger effect = lower value",0.952
same,normalized growth,"locus YDL035C, strain GPR1, stronger effect = lower value",0.89
same,normalized growth,"locus YDL074C, strain BRE1, stronger effect = lower value",0.782
same,normalized growth,"locus YDL101C, strain DUN1, stronger effect = lower value",0.942
same,normalized growth,"locus YDL134C, strain PPH21, stronger effect = lower value",0.859 (active)
same,normalized growth,"locus YDL185W, strain tfp1, stronger effect = lower value",0.972
same,normalized growth,"locus YDL192W, strain arf1, stronger effect = lower value",0.84 (active)
same,normalized growth,"locus YDR101C, strain arx1, stronger effect = lower value",0.873 (active)
same,normalized growth,"locus YDR162C, strain NBP2, stronger effect = lower value",0.853
same,normalized growth,"locus YDR318W, strain mcm21, stronger effect = lower value",0.886 (active)
same,normalized growth,"locus YDR388W, stronger effect = lower value",0.943
same,normalized growth,"locus YDR502C, strain sam2, stronger effect = lower value",0.842 (active)
same,normalized growth,"locus YEL061C, strain CIN8, stronger effect = lower value",0.93
same,normalized growth,"locus YER110C, stronger effect = lower value",0.944
same,normalized growth,"locus YER155C, strain BEM2, stronger effect = lower value",0.891 (active)
same,normalized growth,"locus YER167W, strain BCK2, stronger effect = lower value",0.853 (active)
same,normalized growth,"locus YGL078C, strain dbp3, stronger effect = lower value",0.935
same,normalized growth,"locus YGL086W, strain mad1, stronger effect = lower value",0.881 (active)
same,normalized growth,"locus YGL248W, strain PDE1, stronger effect = lower value",0.874 (active)
same,normalized growth,"locus YGR078C, strain PAC10, stronger effect = lower value",0.835 (active)
same,normalized growth,"locus YGR135W, strain pre9, stronger effect = lower value",0.817 (active)
same,normalized growth,"locus YGR252W, strain gcn5, stronger effect = lower value",0.612 (active)
same,normalized growth,"locus YHR030C, strain SLT2, stronger effect = lower value",0.916 (active)
same,normalized growth,"locus YHR079C, strain IRE1 (second series), stronger effect = lower value",0.947
same,normalized growth,"locus YHR094C, strain hxt1, stronger effect = lower value",0.959
same,normalized growth,"locus YHR129C, strain ARP1, stronger effect = lower value",0.899 (active)
same,normalized growth,"locus YHR200W, strain rpn10, stronger effect = lower value",0.894 (active)
same,normalized growth,"locus YIL066C, strain RNR3, stronger effect = lower value",0.845 (active)
same,normalized growth,"locus YIL073C, strain SPO22, stronger effect = lower value",0.818
same,normalized growth,"locus YIL125W, strain kgd1, stronger effect = lower value",0.964
same,normalized growth,"locus YIR030C, strain dcg1, stronger effect = lower value",0.938
same,normalized growth,"locus YJL095W, strain BCK1, stronger effect = lower value",0.73 (active)
same,normalized growth,"locus YJL134W, strain LCB3, stronger effect = lower value",0.984
same,normalized growth,"locus YJL168C, strain set2, stronger effect = lower value",0.947
same,normalized growth,"locus YJL187C, strain SWE1 (second series), stronger effect = lower value",0.894
same,normalized growth,"locus YJR043C, strain POL32, stronger effect = lower value",0.771 (active)
same,normalized growth,"locus YJR075W, strain HOC1, stronger effect = lower value",0.859 (active)
same,normalized growth,"locus YKL009W, strain mrt4, stronger effect = lower value",0.88
same,normalized growth,"locus YKL068W, stronger effect = lower value",0.969
same,normalized growth,"locus YKL085W, strain MDH1 (second series), stronger effect = lower value",0.948
same,normalized growth,"locus YKL085W, strain MDH1, stronger effect = lower value",0.948
same,normalized growth,"locus YKL190W, strain CNB1, stronger effect = lower value",0.961
same,normalized growth,"locus YKR001C, strain vps1, stronger effect = lower value",0.73 (active)
same,normalized growth,"locus YLR039C, strain RIC1, stronger effect = lower value",0.58 (active)
same,normalized growth,"locus YLR058C, strain SHM2, stronger effect = lower value",0.913
same,normalized growth,"locus YLR102C, strain apc9, stronger effect = lower value",0.946
same,normalized growth,"locus YLR262C, strain YPT6, stronger effect = lower value",0.552 (active)
same,normalized growth,"locus YLR268W, strain sec22, stronger effect = lower value",0.866 (active)
same,normalized growth,"locus YLR330W, strain CHS5, stronger effect = lower value",0.872 (active)
same,normalized growth,"locus YLR342W, strain FKS1 (second series), stronger effect = lower value",0.701 (active)
same,normalized growth,"locus YLR371W, strain rom2, stronger effect = lower value",0.823 (active)
same,normalized growth,"locus YLR418C, strain cdc73, stronger effect = lower value",0.61 (active)
same,normalized growth,"locus YML016C, strain PPZ1, stronger effect = lower value",0.947
same,normalized growth,"locus YML032C, strain rad52, stronger effect = lower value",0.865 (active)
same,normalized growth,"locus YML124C, strain tub3, stronger effect = lower value",0.942
same,normalized growth,"locus YMR078C, strain ctf18, stronger effect = lower value",0.954
same,normalized growth,"locus YMR223W, strain ubp8, stronger effect = lower value",0.862 (active)
same,normalized growth,"locus YMR263W, strain SAP30, stronger effect = lower value",0.884 (active)
same,normalized growth,"locus YMR307W, strain GAS1, stronger effect = lower value",0.642
same,normalized growth,"locus YNL067W, strain RPL9B, stronger effect = lower value",0.891
same,normalized growth,"locus YNL128W, strain TEP1, stronger effect = lower value",0.96
same,normalized growth,"locus YNL153C, strain GIM3, stronger effect = lower value",0.941
same,normalized growth,"locus YNL233W, strain BNI4, stronger effect = lower value",0.809 (active)
same,normalized growth,"locus YNL250W, strain rad50, stronger effect = lower value",0.957
same,normalized growth,"locus YNL271C, strain bni1, stronger effect = lower value",0.94
same,normalized growth,"locus YNL298W, strain CLA4, stronger effect = lower value",0.894 (active)
same,normalized growth,"locus YNL307C, strain MCK1, stronger effect = lower value",0.816 (active)
same,normalized growth,"locus YNR052C, strain pop2, stronger effect = lower value",0.919
same,normalized growth,"locus YOL006C, strain TOP1, stronger effect = lower value",0.489 (active)
same,normalized growth,"locus YOL012C, strain htz1",1.29
same,normalized growth,"locus YOL147C, strain pex11, stronger effect = lower value",0.877 (active)
same,normalized growth,"locus YOR061W, strain CKA2, stronger effect = lower value",0.936
same,normalized growth,"locus YOR069W, strain VPS5, stronger effect = lower value",0.94
same,normalized growth,"locus YOR136W, strain idh2, stronger effect = lower value",0.946
same,normalized growth,"locus YOR144C, strain elg1, stronger effect = lower value",0.918 (active)
same,normalized growth,"locus YOR184W, strain ser1, stronger effect = lower value",0.756 (active)
same,normalized growth,"locus YOR316C, strain cot1, stronger effect = lower value",0.945
same,normalized growth,"locus YPL055C, strain LGE1, stronger effect = lower value",0.791
same,normalized growth,"locus YPL241C, strain CIN2, stronger effect = lower value",0.97
same,normalized growth,"locus YPR119W, strain clb2, stronger effect = lower value",0.962
same,normalized growth,"locus YPR141C, strain kar3, stronger effect = lower value",0.967
same,normalized growth,"locus YPR163C, strain tif3, stronger effect = lower value",0.93
same,normalized growth,"locus YPR167C, strain met16, stronger effect = lower value",0.942
same,normalized growth,"strain wtn01, stronger effect = lower value",0.841 (active)
